From PubChem BioAssay
Shown are actives, neighbours in structure and some others; about 27% of the full set was active somewhere.
CYP2C9 act = CYP2C9 (human) activation; recombinant CYP2C9, luciferin-H conversion, luminescence; stronger effect = higher value; factor 1 = untreated enzyme, 0 = blocked; activation factor at 5 µM; hit rate 1.4% among 96,000;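 active = activation factor of 2 or more for CYP2C9 at a 5 µM dose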
Target sequence (P11712 whole entry, looked up): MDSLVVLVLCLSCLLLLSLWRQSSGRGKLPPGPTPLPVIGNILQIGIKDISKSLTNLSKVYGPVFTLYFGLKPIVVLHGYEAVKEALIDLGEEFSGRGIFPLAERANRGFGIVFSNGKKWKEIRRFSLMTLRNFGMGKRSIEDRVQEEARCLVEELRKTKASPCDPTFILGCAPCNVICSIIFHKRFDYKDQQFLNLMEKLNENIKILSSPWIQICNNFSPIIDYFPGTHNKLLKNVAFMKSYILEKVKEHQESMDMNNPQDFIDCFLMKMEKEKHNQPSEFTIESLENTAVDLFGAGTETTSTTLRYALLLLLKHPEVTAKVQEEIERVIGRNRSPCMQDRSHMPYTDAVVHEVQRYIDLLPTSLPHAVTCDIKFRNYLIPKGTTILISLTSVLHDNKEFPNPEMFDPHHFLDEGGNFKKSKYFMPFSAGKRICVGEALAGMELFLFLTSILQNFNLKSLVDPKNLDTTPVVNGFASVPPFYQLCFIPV
CYP2C19 activ = increases human CYP2C19 enzyme activity; P33261; recombinant CYP2C19, luciferin-H EGE luminescence; stronger effect = higher value; 0 = fully inhibited enzyme, 1 = untreated enzyme; activation factor at 5 µM; 96,000 tested, under 10 active; AID 1025;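 active = activation factor of at least 2 at 5 µM in the primary screen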
sEH act = increases human soluble epoxide hydrolase activity; purified human sEH enzymatic activity, activator screen; hit rate 0.04% among 91,000; activation, % at 2 µM; in the data active = activation above about 37%
sEH inhibitor = blocks human soluble epoxide hydrolase activity | inhibition, % at 2 µM | hit rate 0.34% among 91,000 | recombinant human sEH enzymatic activity assay | AID 707 | P34913; in the data active = inhibition above about 80%
CYP2C19 inh = inhibitors of human CYP2C19 | P33261 | CYP2C19 Supersomes, luciferin-H EGE luminescence, 30 min | inhibition, % at 5 µM | hit rate 21% among 96,000 | AID 778;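 active = CYP2C19 inhibition above a set limit at 5 µM in the primary screen, cut at about 50% in these data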
CYP2C9 inh = human CYP2C9 inhibition | AID 777 | P11712 | CYP2C9 Supersomes, luciferin-H conversion, luminescence | inhibition, % at 5 µM | hit rate 20% among 96,000;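 active = blocking of liver enzyme CYP2C9 beyond about 50% at 5 µM, limit read from the data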
A number is an active result; 0 = inactive; - = not tested or not shown.

SMILES	CYP2C9 act	CYP2C19 activ	sEH act	sEH inhibitor	CYP2C19 inh	CYP2C9 inh
CC1(C)CC(=O)C2=C(C1)OC(c1cccs1)C(C#N)=C2N (stereo unspecified)	0	0	-	-	82.7	67.9
Cc1cccc(OCC(=O)NNc2c3ccccc3nc3ccccc23)c1	2	0	0	0	0	0
COc1ccc2cc3c(N)c(C(=O)N4CCCC4)sc3nc2c1	0	0	0	0	0	0
O=C(Nc1ccc(N2CCOCC2)cc1)Nc1ccc2nc(-c3ccco3)c(-c3ccco3)nc2c1	-	-	0	0	-	-
O=C(N/N=C/c1cccc(C(F)(F)F)c1)C1CCN(c2ncc(C(F)(F)F)cc2Cl)CC1	0	0	0	0	0	0
O=S(=O)(NCCSc1ccccc1)c1ccc2c(c1)OCCO2	0	0	0	0	86.7	0
CCc1nnc(SCC(=O)N2CCCc3ccccc32)nc1CC	0	0	0	0	78	56
O=c1oc(-c2ccccc2F)nc2c1cnn2-c1ccccc1	0	0	0	0	0	0
CCOc1cccc(NC(=O)C2CC(=O)N(C)C2)c1 (stereo unspecified)	0	0	0	0	0	0
CC1Cc2ccccc2N1C(=O)Cn1nc(C(=O)O)c2ccccc2c1=O (stereo unspecified)	0	0	0	0	0	0
COc1cc(CCNC(=O)c2cnn3ccccc23)cc(OC)c1OC	0	0	-	-	0	0
COc1cc(Cl)c(S(=O)(=O)NCc2cccnc2)cc1Cl	0	0	-	-	85.1	0
CCC(=O)NC1=C(NC(C)c2ccccc2)C(=O)c2ccccc2C1=O (stereo unspecified)	0	0	0	0	0	52
CCCCC1CCC(C(=O)NCc2ccc3c(c2)OCO3)CC1 (stereo unspecified)	0	0	0	0	0	0
CCOC(=O)C1=C(N)n2c(s/c(=C\c3cccnc3)c2=O)=C(C(=O)OC)C1c1cccnc1 (stereo unspecified)	-	-	0	0	-	-
Cc1cccc(CN2CCN(C(=O)c3ccccc3F)CC2)c1	0	0	0	0	99	68
C1COCCNCCOCCOCCN1	0	0	0	0	0	0
Cc1cc(S(=O)(=O)Nc2ccc(N(C)C)cc2)c(C)s1	0	0	0	0	100	100
COc1cccc(OCCOc2c(OC)cccc2OC)c1	0	0	0	0	95	0
Cn1c(NC(=O)c2cccc(C(F)(F)F)c2)cc(=O)n(C)c1=O	-	-	0	0	-	-
COc1cc(C)ccc1OCCOCCOc1ccccc1Br	0	0	0	0	0	0
C/C(=N\Nc1nccnc1Cl)c1ccc([N+](=O)[O-])cc1	0	0	0	0	0	0
Cc1occc1C(=O)Nc1ccc(S(=O)(=O)N2CCN(C)CC2)cc1	0	0	0	0	0	0
Cc1cccn2c(=O)c3cc(C#N)c(=NC(=O)c4ccncc4)n(CCCOC(C)C)c3nc12	0	0	0	0	93.7	87.2
O=C(c1ccc(CS(=O)(=O)c2cccc(C(F)(F)F)c2)o1)N1CCN(c2ccccn2)CC1	0	0	0	0	53.5	60.3
SMILES	CYP2C9 act	CYP2C19 activ	sEH act	sEH inhibitor	CYP2C19 inh	CYP2C9 inh
O=C1NC(=O)C2(COC3(CCCC3)OC2)S1	0	0	0	0	0	0
Cn1c(C(=O)O)c(CC(=O)Nc2ccccc2F)c2ccccc21	0	0	0	0	59	93
COc1cc(/C=C(\C#N)c2nc3ccccc3[nH]2)c([N+](=O)[O-])cc1OCc1ccccc1	0	0	0	0	0	76
O=C1CCCN1CCCn1cnc2c([nH]c3ccc(F)cc32)c1=O	0	0	0	0	0	0
Cc1c(Cl)cccc1NC(=O)CSc1nnc(CCNC(=O)OC(C)(C)C)o1	0	0	0	0	78	68
CCc1ccc2[nH]c(=O)c(C(c3nnnn3Cc3ccccc3)N3CCOCC3)cc2c1 (stereo unspecified)	0	0	0	0	0	0
CCc1c(C#N)c(SCCC(=O)Nc2ccc(C)cc2)nc2c1C(=O)CC(C)(C)C2	0	0	0	0	96	95
Cc1occc1-c1nnc(SCC(=O)N2CCc3ccccc32)o1	0	0	0	0	74	0
COc1ccc(CSc2nnc(N)s2)cc1F	0	0	0	0	69	0
